{"source": "PubChem BioAssay AID588525", "about": "(Broad Institute, 2011)", "note": "Measured potencies and affinities stand elsewhere. Results filed as inconclusive are left out. Unmarked numbers belong to inactive results. The rule behind the calls is not given here.", "data": [{"molecular_target": "DNA topoisomerase I (Yersinia pestis CO92) (UniProt A0A2S9PM60)", "sequence (A0A2S9PM60 1-871)": "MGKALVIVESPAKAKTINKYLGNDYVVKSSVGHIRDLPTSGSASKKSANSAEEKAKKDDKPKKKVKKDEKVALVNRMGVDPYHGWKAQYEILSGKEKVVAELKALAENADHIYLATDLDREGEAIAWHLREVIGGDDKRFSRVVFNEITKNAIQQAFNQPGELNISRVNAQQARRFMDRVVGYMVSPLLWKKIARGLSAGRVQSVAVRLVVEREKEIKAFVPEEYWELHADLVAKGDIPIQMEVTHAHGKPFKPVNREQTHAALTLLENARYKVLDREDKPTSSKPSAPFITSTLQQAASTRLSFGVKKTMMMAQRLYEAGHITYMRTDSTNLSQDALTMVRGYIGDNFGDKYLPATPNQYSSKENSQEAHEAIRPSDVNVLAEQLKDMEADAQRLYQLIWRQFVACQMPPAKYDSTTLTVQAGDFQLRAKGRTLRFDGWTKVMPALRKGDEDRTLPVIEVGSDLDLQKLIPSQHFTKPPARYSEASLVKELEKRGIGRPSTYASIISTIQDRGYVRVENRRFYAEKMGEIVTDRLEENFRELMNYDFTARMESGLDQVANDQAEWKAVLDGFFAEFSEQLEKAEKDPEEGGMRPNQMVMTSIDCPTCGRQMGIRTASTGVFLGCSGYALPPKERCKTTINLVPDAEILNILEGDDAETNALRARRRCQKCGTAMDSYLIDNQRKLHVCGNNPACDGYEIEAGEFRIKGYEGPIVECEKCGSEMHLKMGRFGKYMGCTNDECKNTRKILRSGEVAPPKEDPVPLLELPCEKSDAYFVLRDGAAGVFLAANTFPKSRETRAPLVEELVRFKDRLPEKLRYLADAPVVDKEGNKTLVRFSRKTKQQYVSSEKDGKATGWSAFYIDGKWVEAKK", "test": "Yersinia topoisomerase I cleavage product accumulation – biochemical, Y. pestis CO92, cherry-pick, dose response (AID 588525)", "details": "purified Y. pestis Topo-I, plate reader; series mostly up to 38 µM; activity (cleavage complex accumulation): at the top concentration", "values": [{"smiles": "O=C(COc1c(Cl)cccc1Cl)Nc1ccccc1N1CCCC1", "activity (cleavage complex accumulation)": "16.1%"}, {"smiles": "CC(C)OC(=O)C(C)(C)Oc1ccc(C(=O)c2ccc(Cl)cc2)cc1", "activity (cleavage complex accumulation)": "20.1%"}, {"smiles": "Cc1ccc(CSc2nc3c(c(N(C)C)n2)CCCC3)cc1", "activity (cleavage complex accumulation)": "9.99%"}, {"smiles": "CC(=O)c1ccccc1OCc1ccc(C(=O)c2ccccc2)cc1", "activity (cleavage complex accumulation)": "36.3%"}, {"smiles": "Cc1cc(NC(=O)C(C)SCC(=O)N(C)CC(=O)Nc2ccc(F)cc2)no1", "note": "(centres undefined)", "activity (cleavage complex accumulation)": "16.3%"}, {"smiles": "O=C(NCCn1cc(SCc2ccccc2)c2ccccc21)c1ccccc1F", "activity (cleavage complex accumulation)": "26.2% [at 5 µM]"}, {"smiles": "O=C(NCC1(c2ccccc2)CCCC1)C1(c2ccccc2)CCCC1", "activity (cleavage complex accumulation)": "18.5%"}, {"smiles": "CCCCN1CC(COCc2ccccc2)Oc2cccc(F)c2S1(=O)=O", "note": "(centres undefined)", "activity (cleavage complex accumulation)": "28.1%"}, {"smiles": "COC(=O)c1ccc(C2C(Oc3ccc(OC)cc3)C(=O)N2CCc2ccc(F)cc2)cc1", "note": "(centres undefined)", "activity (cleavage complex accumulation)": "19.9% [at 19.5 µM]"}, {"smiles": "O=C(OCc1ccccc1)N1CCC2CC1c1c(Cl)cccc12", "note": "(centres undefined)", "activity (cleavage complex accumulation)": "34.9%"}, {"smiles": "COc1ccc(C2CC(c3ccccc3)=NN2C(=O)COC(=O)c2cccc(S(=O)(=O)N3CCOCC3)c2)cc1", "note": "(centres undefined)", "activity (cleavage complex accumulation)": "40.6% [at 10 µM]"}, {"smiles": "CCCCCCCCN1[C@@H](CC(C)=O)c2cc(C(F)(F)F)ccc2S1(=O)=O", "activity (cleavage complex accumulation)": "24.3% [at 10 µM]"}, {"smiles": "O=C(Cc1ccccc1)CC(CC(=O)c1ccccc1)c1ccccc1", "note": "(centres undefined)", "activity (cleavage complex accumulation)": "40.3%"}, {"smiles": "COc1ccccc1C(=O)NCCC(=O)N1CC=C(c2ccccc2)CC1", "activity (cleavage complex accumulation)": "25.7%"}, {"smiles": "CCCCC(CC)COC(=O)c1ccccc1C(=O)OCC(CC)CCCC", "note": "(centres undefined)", "activity (cleavage complex accumulation)": "20.7%"}, {"smiles": "O=C(COC(=O)CCC1CCCC1)Nc1ccccc1Sc1ccccc1", "activity (cleavage complex accumulation)": "34.9%"}, {"smiles": "C#CCN(C[C@@H](CC(C)C)NC(=O)OC(C)(C)C)S(=O)(=O)c1ccc(Br)cc1F", "activity (cleavage complex accumulation)": "15.2%"}, {"smiles": "Cc1ccccc1OCC(=O)Nc1ccccc1N1CCCCC1", "activity (cleavage complex accumulation)": "37%"}, {"smiles": "Cc1ccc2c(Cl)c(C)c(N3CCCCC3)nc2n1", "activity (cleavage complex accumulation)": "24.9% [at 10 µM]"}, {"smiles": "CCCCn1c(C)cc(C)c(S(=O)(=O)c2ccccc2C)c1=O", "activity (cleavage complex accumulation)": "30.2% [at 19.5 µM]"}, {"smiles": "CC1CCN(c2oc(Cc3cccc4ccccc34)nc2C#N)CC1", "activity (cleavage complex accumulation)": "22.8%"}, {"smiles": "CCCCOC(=O)Nc1nnc(/C=C/c2ccc(OC)cc2)s1", "activity (cleavage complex accumulation)": "33.7%"}, {"smiles": "CSc1ccccc1NC(=O)COC(=O)c1ccccc1Cc1ccccc1", "activity (cleavage complex accumulation)": "37.9%"}, {"smiles": "C[C@H]1CCC(=O)N([C@H](CSc2ccccc2)Cc2ccccc2)CC1", "activity (cleavage complex accumulation)": "12%"}]}]}
